Assay outcomes: PubChem, several laboratories
Rows were chosen to be rich in hits. Some 2.3% of all compounds tested hit in one or more screens of this group.
FAS-TE inh – FAS thioesterase domain inhibitors, primary screen, biochemical, fluorescence intensity, uHTS | Fatty acid synthase (Homo sapiens), P49327 | recombinant FAS-TE, OMFH fluorogenic substrate, fluorescence endpoint | inhibition, % at 15 µM | 360,000 compounds, 0.67% hits | AID 602261, 2012;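 active = compounds whose normalised, plate-corrected inhibition of enzyme fluorescence in the single-dose primary screen is 50% or more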
H9c2 protect – cardioprotection against H2O2-induced cell death, primary screen, uHTS, H9c2 cells, ATPLite luminescence; H9c2 cardiomyocytes, H2O2 injury protection, 2 h; protection from H2O2 cell death, % at 20 µM; 360,000 compounds, 0.63% hits;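 active = compounds giving at least 50% protection of heart cells from peroxide-induced death in the single-dose screen, raw or plate-pattern-corrected value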
Calpain2 inh – inhibitors of pig calpain II, primary screen, biochemical, fluorogenic peptide substrate, 1536-well; purified calpain II, 30 min; inhibition, % at 16 µM; 220,000 compounds, 0.37% hits;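 active = inhibition above about 50%, limit read from the data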
aDG glyco act – activators of alpha-DG glycosylation, primary screen, uHTS, Pro5-aDG cells, AlphaScreen; activation, % at 10 µM; 360,000 compounds, 0.22% hits; alpha-DG glycosylation AlphaScreen (IIH6); 0% Pro5, 100% B10-LARGE cell signal; AID 624168, 2012;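 active = activation of at least 8% versus controls, or a plate z-score of at least 8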;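 also: Pro5 are CHO cells carrying HIG-tagged alpha-DG that lacks glycosylation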
TAG inh – inhibitors of triacylglycerol accumulation, primary screen, cell-based, uHTS, fluorescence, H9c2 | H9c2 cells, Nile Red lipid (TAG) fluorescence; cells loaded with 200 µM oleic acid | inhibition, % at 12.5 µM | 230,000 compounds, 0.66% hits;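 active = pattern-corrected inhibition of lipid staining of at least 50% with the nuclear-stain viability signal not falling by more than 50%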
MIN6 prolif – inducers of MIN6 beta-cell proliferation, primary screen, ATP luminescence, uHTS | proliferation, % at 10 µM | AID 2380, 2010 | MIN6 cells proliferation, ATPlite luminescence, 48 h; cells starved in 0.2% serum; 100% = growth in 10% serum | 330,000 compounds, 0.29% hits;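 active = compounds whose signal lies at least 3.5 SD above the mean of all wells on their plate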
Of the large screens only hits and unclear results are named; the others gave an inactive call.

C[C@H](CO)N1C[C@H](C)[C@@H](CN(C)C(=O)Nc2ccc(C(F)(F)F)cc2)Oc2c(NC(=O)NC3CCCCC3)cccc2C1=O	none (no result: Calpain2 inh)
COC(=O)N1C(=O)[C@](c2ccsc2)(C(C)C)N1C(=O)OC	none (no result: Calpain2 inh)
COc1cccc(/C=N/NC(=O)Cn2nc(C)c([N+](=O)[O-])c2C)c1O	H9c2 protect 54 (no result: TAG inh)
Cc1nc2sccn2c1-c1csc(NCc2ccccc2)n1	aDG glyco act 5.9 (no result: TAG inh)
CC1(C(=O)NS(=O)(=O)C2CC2)CCN(C(=O)COc2ccc(Cl)cc2Cl)C1 (centres undefined)	none (no result: Calpain2 inh, MIN6 prolif)
C[C@@H](NC(=O)c1nc[nH]c1C(=O)N[C@@H](CCCCNC(=O)OC(C)(C)C)C(=O)OC(C)(C)C)c1ccccc1	Calpain2 inh 61
C=CC[C@@H](CC(=O)NCCO)C(=O)NC[C@H](OC(=O)[C@@H](CC=C)Cc1ccc(F)cc1)c1ccccc1	H9c2 protect 70 (no result: Calpain2 inh)
O=c1[nH]c(N2CCOCC2)nc2c1CCCC2	none
c1ccc(CNc2nc(NCc3ccco3)nc(N3CCOCC3)n2)cc1	none
Clc1ccccc1NN=Cc1ccccn1	none (no result: Calpain2 inh, MIN6 prolif)
COCC(=O)N1CCC(Oc2ccc(C(=O)NC3CCOC(C)(C)C3)cc2)CC1 (centres undefined)	none (no result: Calpain2 inh)
COc1ccc(CNC(=O)C(C)OC(=O)CCN2C(=O)C3CC=CCC3C2=O)cc1 (centres undefined)	none (no result: Calpain2 inh)
O=C(CSc1nnc(-c2cccnc2)n1Cc1ccco1)c1ccccc1	H9c2 protect 50.3 (no result: TAG inh)
CCn1c(=S)sc2c(=O)n(-c3ccccc3)c(SC)nc21	none (no result: TAG inh)
Cc1ccccc1N(CC(=O)Nc1ccc(F)cc1)S(C)(=O)=O	none
Cc1cc2c(ncn2C)c(NS(=O)(=O)c2ccc(F)cc2)c1C	none (no result: TAG inh)
C=CCC1(CC=C)CCCN1C(=O)c1cc(COc2cncc(Cl)c2)on1	none (no result: Calpain2 inh)
CCCC(=O)Nc1nc2ccc(NC(=O)c3ccc(Br)o3)cc2s1	H9c2 protect 72.6
CCCNC(=O)c1ccc2c(=O)c(O)c(-c3cccc(Br)c3)[nH]c2c1	H9c2 protect 54
COc1cccc(-c2nnc(NC(=O)c3ccc(Cl)s3)o2)c1	H9c2 protect 58
Cc1cccc(NC(=O)c2ccc([N+](=O)[O-])s2)n1	aDG glyco act 7.2 (no result: Calpain2 inh, TAG inh)
COc1ccccc1NC(=O)COc1cccc2c1CCNC2=O	H9c2 protect 64 (no result: Calpain2 inh)
O=C1c2ccccc2C(=O)N1CCCCCc1nc(-c2ccccc2)no1	Calpain2 inh 64
CCN(C[C@H]1N[C@@](C)(C(=O)OC)[C@H]2C(=O)N(Cc3ccccc3)C(=O)[C@@H]12)C(=O)c1ccccc1	none (no result: Calpain2 inh)
COc1cc(OC)c2c(-c3ccccc3)cc(=O)oc2c1C(CC(=O)N1CCOCC1)c1ccc(N(C)C)cc1 (centres undefined)	none
COc1cc(-c2nc3ccccc3nc2-c2ccc(O)c(OC)c2)ccc1O	none (no result: Calpain2 inh, TAG inh)
CN(CC(=O)N1CCCCCC1)S(=O)(=O)c1ccccc1	none (no result: Calpain2 inh, TAG inh)
Cc1ccc(C(=O)Nc2ccccc2N2CCCCC2)cc1[N+](=O)[O-]	none (no result: TAG inh)
O=C1c2ccccc2C(c2nnnn2-c2ccc3c(c2)OCCO3)N1CCCN1CCOCC1 (centres undefined)	none (no result: H9c2 protect, Calpain2 inh, TAG inh, MIN6 prolif)
COc1ccc2oc(C)c(C(=O)c3ccc([N+](=O)[O-])cc3)c2c1	none (no result: TAG inh)
Cc1noc(C)c1-c1csc(N2CCC(C(N)=O)CC2)n1	none (no result: Calpain2 inh)
Cc1ccc(Nc2nc(N)[nH]c(=O)c2N=O)cc1	H9c2 protect 52 (no result: TAG inh)
Nc1ccc(C=C2C=Cc3ccccc32)cc1	none (no result: Calpain2 inh, MIN6 prolif)
CC(OC(=O)Cc1n[nH]c(=O)c2ccccc12)C(=O)Nc1ccc(F)cc1Cl (centres undefined)	H9c2 protect 69 (no result: Calpain2 inh)
COc1cc(/C=N/NC(=O)c2ccncc2)ccc1OC(=O)c1ccccc1Cl	H9c2 protect 74
COc1cc(C(=O)N/N=C/c2ccc(OC(=O)c3ccccc3Cl)c(OC)c2)ccc1O	H9c2 protect 66 (no result: Calpain2 inh)
CCCCC(CC)C(=O)Nc1cc(C(=O)NCc2ccc(C)cc2)ccc1N1CCC2(CC1)CC(c1cccc(Br)c1)=NO2 (centres undefined)	none (no result: Calpain2 inh)
CN(C)C(=O)c1cccc(-c2cc(NC=O)c3ncc(-c4ccc(F)cc4)n3c2)c1	none (no result: Calpain2 inh, MIN6 prolif)
CCCNC(=O)c1ccc2c(=O)c(O)c(-c3ccc(F)cc3)[nH]c2c1	H9c2 protect 57
COC(=O)[C@]1(C)N[C@H](CN(C)C(=O)Nc2ccccc2)[C@@H]2C(=O)N(C)C(=O)[C@@H]21	none (no result: Calpain2 inh)
COCc1c(C(=O)Nc2ccc3nc(N4CCOCC4)sc3c2)oc2ccccc12	H9c2 protect 63.5 (no result: Calpain2 inh)
Oc1ccc(Nc2nc(N3CCCC3)c3ccccc3n2)cc1	TAG inh 52
CCN1CCN(C(=O)CCc2nnc3ccc(N4CCC5(CC4)OCCO5)nn23)CC1	none (no result: Calpain2 inh, TAG inh)
CC(=O)n1cc(/C=N/NC(=O)c2sc(C)nc2C)c2ccccc21	H9c2 protect 56
Cc1ccc2oc(=O)c3cc(C(=O)N4CCN(C(=O)c5ccco5)CC4)sc3c2c1	none (no result: FAS-TE inh, H9c2 protect, aDG glyco act, TAG inh)
O=C1c2ccc3c4c(ccc(c24)C(=O)N1CCCCO)C(=O)N(CCCCO)C3=O	TAG inh 73 (no result: MIN6 prolif)
COc1cccc(/C=N/NC(=O)CSc2ccccc2C)c1OC	none (no result: TAG inh)
COc1cc2nc(NCC3CCCO3)n3nc(-c4cccnc4)nc3c2cc1OC (centres undefined)	H9c2 protect 90.7 (no result: TAG inh)
Cc1cc2nc(-c3ccccc3)c(CC(C)(C)C)n2c(C)c1Br	none (no result: Calpain2 inh, TAG inh, MIN6 prolif)
O=C(NC(Cc1c[nH]c2ccccc12)C(=O)O)c1cccc(S(=O)(=O)N2CCCCC2)c1 (centres undefined)	none (no result: Calpain2 inh, MIN6 prolif)
O=C(CCCN1C(=O)/C(=C/c2ccccc2Cl)SC1=S)NNC(=O)c1ccc(Cl)cc1Cl	Calpain2 inh 51.9
CCOC(=O)c1cc(-c2ccc(/C=N\n3cnnc3)o2)ccc1Cl	H9c2 protect 66.7
C/C(=N\NC(=O)c1cc(-c2cccnc2)nc2ccccc12)c1ccccc1O	H9c2 protect 60 (no result: TAG inh)
OC(c1cccc(Cl)c1)c1nc(-c2ccoc2)cs1 (centres undefined)	none (no result: Calpain2 inh, MIN6 prolif)
COc1ccccc1/C=C\C(=O)NCC(=O)N/N=C/c1cccc(OC)c1O	H9c2 protect 72 (no result: Calpain2 inh, TAG inh)
CCN(CC)CCCOC(=O)C1(c2ccccc2)CCCC1	none
CCOc1ccccc1N1CC(O)=C(c2nc3ccccc3s2)C1=N	H9c2 protect 95.2 (no result: TAG inh)
CCc1nc2c(OCC(=O)c3ccc(Cl)cc3Cl)cccn2c1N(C)C(=O)COc1ccccc1	none (no result: Calpain2 inh, MIN6 prolif)
COc1cccc(N(CC(=O)NCC2CCCO2)C(=O)CNS(=O)(=O)c2ccccc2)c1 (centres undefined)	MIN6 prolif 8.4
Cc1ccc(C(C)C)c(OCCNC(=S)Nc2cccc3ccccc23)c1	Calpain2 inh 50.9 (no result: TAG inh)
COc1cccc(/C=N/Nc2nc(Nc3ccc([N+](=O)[O-])cc3)nc(N3CCCC3)n2)c1O	none (no result: TAG inh)
COc1cccc(-c2cnc3c(NC=O)cc(-c4cc(C)c(O)c(C)c4)cn23)c1	H9c2 protect 66.6 (no result: Calpain2 inh, MIN6 prolif)
CCOc1cc(/C=C2\SC(=O)N=C2N)ccc1O	MIN6 prolif 0.0 (no result: TAG inh)
CCN(Cc1ccccc1)C(=O)c1cc2c(=O)oc3ccc(C)cc3c2s1	H9c2 protect 97
